Source: PubChem BioAssay (National Center for Advancing Translational Sciences (NCATS))
Pf growth 48h = inhibits P. falciparum growth in the first generation, 48 h | P. falciparum luciferase growth in erythrocytes, 48 h | Potency, µM (titrated, usually from 28.7 µM), for inactives: top-dose activity change, negative = inhibition, hits mostly inhibitors | 5.9% of 310,000 active | AID 504832; note: potency is the fitted concentration of half-maximal effect; % is set by controls: 0 for no effect and ±100 for the full control effect
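Cell-based growth assay: transgenic P. falciparum expressing firefly luciferase, cultured in red cells within RPMI 1640 containing 0.5% w/v Albumax, 24 mM bicarbonate and gentamycin. A drop in luciferase activity indicates inhibition.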
Cycloheximide cs = counter-screen for Shiga toxin inhibitors: cycloheximide protein synthesis inhibition | cell reporter, cycloheximide protein synthesis inhibition counterscreen | max response, % | 12% of 300,000 active; in the data active = max response mostly above about 13%, no sharp cut-off; inactive = mostly below about 14%; note: read at 38.3 µM for the half of the compounds with a filed dose; 0% is about no effect
Shiga inhibitor = Shiga toxin inhibition | inhibition, % at 38.7 µM | Vero cells, Shiga toxin protein synthesis inhibition reporter | 9.2% of 290,000 active | AID 2315; in the data active = inhibition mostly above about 28%, no sharp cut-off; inactive = mostly below about 43%; note: 0% is about no effect
HCMV antiviral = blocks human cytomegalovirus replication | 4.5% of 410,000 active | HFF cells, HCMV-luciferase reporter, 72 h; stronger effect = lower value | activity change, negative = inhibition, % at 57.5 µM | AID 1259415; in the data active = activity change below about -60%; inconclusive = no clear call, values can overlap the other calls; inactive = above about -39%; note: % is set by controls: 0 for no effect and ±100 for the full control effect
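Screen run at 2 compound doses on HFFs infected with reporter HCMV, MOI 1 PFU/cell. Luciferase activity from cell lysates at 72 h post infection gave inhibition relative to buffer-only and Salinomycin wells.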
Pf growth 96h = P. falciparum growth inhibition at 96 hour, primary screen for plastid delayed-death inhibitors. P. falciparum luciferase reporter growth, 96 h. Potency, µM (doses to about 28.7 µM), for the others: top-dose activity change, negative = inhibition, hits mostly inhibitors. 6.9% of 320,000 active. AID 504834; note: potency is the fitted concentration of half-maximal effect; % is set by controls: 0 for no effect and ±100 for the full control effect
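Luminescence readout: decreased luciferase signal marks inhibited growth of reporter-expressing P. falciparum in infected red cells (2% hematocrit, 0.05% parasitemia final), exposed to compound two generations (96 h, 37 C, 5% CO2).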
An asterisk follows results filed as active; ? = inconclusive; . = not tested or not shown; + = active, no number. This is a sample that favours compounds with a hit; in the whole collection about 20% have one here. Unless noted, calls come from the whole dose curve; as a rule, active = well fitted inhibition curve with a large enough effect; inconclusive = small, poorly fitted or top-dose-only effect, or another doubt; inactive = no such curve, though single readings can be large or run the other way.

SMILES	Pf growth 48h	Cycloheximide cs	Shiga inhibitor	HCMV antiviral	Pf growth 96h
O=C(c1ccc(-c2ccccc2)c(F)c1)C1CCCN(CCO)C1 (configuration not stated)	?	14.6*	68.2	-31.4	12.0%
O=C(NC(=S)NCCN1CCOCC1)c1ccc(F)cc1	35.1%	-2.3	43.6*	17.8	31.5%
CCOC(=O)c1ccc(NC(=O)CCN2C(=O)C3CC=CCC3C2=O)cc1 (configuration not stated)	-7.1%	.	.	4.8	?
O=S(=O)(c1cccc(-c2cn3cccnc3n2)c1)N1CCCCCC1	?	-1.4	-5.0	-10.3	?
CCOC(=O)NC(=O)CSc1ccc(S(=O)(=O)N(C)C2CCCCC2)cn1	6.57µM*	.	.	0.0	13.1µM*
O=C(CN1CCN(Cc2ccccc2F)C1=O)NCc1ccco1	.	-4.1	-7.1	26.4	13.1µM*
COc1ccc(NC(=O)CN2C(=O)/C(=C3\SC(=S)N(C4CCS(=O)(=O)C4)C3=O)c3ccccc32)cc1 (configuration not stated)	-15.0%	2.8	9.5	-3.6	?
C/C(=N\NC(=O)c1ccc(CN2CCOCC2)cc1)c1ccc(NC(=O)c2ccccc2)cc1	261.3%	40.8*	63.2*	21.1	39.2%
CN(C)CCn1c(=O)n(Cc2ccccc2)c(=O)c2c3c(sc21)CCCCC3	-17.3%	2.9	6.8	-0.2	?
Cc1cc(SCC(=O)NCc2ccccc2)nc(=O)[nH]1	.	.	.	-3.3	.
CCCCC(=O)NC(c1cccc([N+](=O)[O-])c1)c1c(OC(C)=O)ccc2ccccc12 (configuration not stated)	0.828µM*	16.9*	5.3	?	46.1%
Cc1ccc(NC(=O)CSc2nnc(Cc3ccccc3)o2)c(C)c1	?	-3.7	-2.4	8.5	0.0%
CC1CN(C(=O)CN2C(=O)NC3(CCCCCC3)C2=O)CC(C)O1 (configuration not stated)	4.7%	-2.2	-7.7	8.5	21.3%
Cc1ccc(-c2noc(CCC(=O)NCc3ccco3)n2)cc1	13.0%	16.6	31.7	-20.1	.
COc1ccccc1-c1csc(N2CCC(C(N)=O)CC2)n1	11.7µM*	.	.	.	?
O=C1C(=O)N(CNc2ccccn2)c2ccccc21	7.0%	0.2	-19.6	-67.7*	?
CC(NC(=O)COC(=O)c1c[nH]c2ccccc12)c1ccccc1 (configuration not stated)	.	.	.	24.7	.
CC1CCCC(NC(=O)Cn2cc(C(F)(F)F)cc(Cl)c2=O)C1C (configuration not stated)	?	.	.	65.9	?
Cc1nc(NC(=O)CSc2nnc(-c3ccc4c(c3)OCO4)o2)c(Cl)cc1Cl	77.4%	18.6*	+	-4.8	9.4%
Cc1cccc(NC(=O)c2ccc(F)c(S(=O)(=O)N3CCN(c4ccc(F)cc4)CC3)c2)c1	.	.	.	-73.3*	.
O=C(C1CCN(c2nc3ccccc3[nH]2)CC1)N1CCN(c2cccc(Cl)c2)CC1	.	.	.	-2.3	.
NC(=O)c1csc(CCNC(=O)c2ccccc2)n1	.	.	.	-11.8	.
Cc1cc(-c2nnc(CCC(=O)N(CC3CCC3)CC3CCCO3)o2)no1 (configuration not stated)	-3.4%	44.0*	78.1*	21.4	-12.6%
Cc1cc(C)c(NC(=O)C2CCCN(S(=O)(=O)c3c(C)noc3C)C2)c(C)c1 (configuration not stated)	.	.	.	-16.5	.
Cc1cc(Br)cc(C)c1NC(=O)c1ccccc1[N+](=O)[O-]	?	0.2	-14.0	?	39.8%
SMILES	Pf growth 48h	Cycloheximide cs	Shiga inhibitor	HCMV antiviral	Pf growth 96h
Cc1nnc(SCCn2c(N3CCN(C)CC3)nc3c2c(=O)[nH]c(=O)n3C)s1	.	-2.5	-14.9	-5.6	-14.5%
O=C(CCC(=O)Nc1ccc(F)cc1)N/N=C/c1ccccc1O	?	24.2*	72.8*	50.2	-52.1%
O=c1cc(-c2ccccc2)nc2cc(-c3ccc(F)cc3)[nH]n12	.	.	.	44.4	.
Cn1c(=O)c2c(nc(SCc3nc(N)nc(N4CCCCC4)n3)n2C)n(C)c1=O	-6.0%	-5.7	-18.3	-69.3*	?
COc1ccc(CNC(=O)CCc2nc3cccnc3n2Cc2ccccc2)cc1	.	.	.	11.9	.
CCN1CCN(C(=O)Cn2ncc3c4ccccc4n(Cc4ccccc4)c3c2=O)CC1	.	.	.	-20.9	.
C[C@]12CC[C@H]3[C@@H](CC[C@]4(O)C[C@@H](O)CC[C@]34C=O)[C@@]1(O)CC[C@@H]2C1=CC(=O)OC1	16.8%	.	.	-99.2*	-10.2%
Nc1nnc(Cc2ccc(F)cc2)s1	10.4µM*	-0.5	-3.5	5.4	1.9%
Nc1nc(SCc2ccccc2Cl)[nH]c(=O)c1-c1ccccc1	-17.0%	10.3	16.0	89.9	11.5%
COc1ccc(C)c2sc(NC(=O)CCS(=O)(=O)c3ccccc3)nc12	-20.6%	2.1	11.8	-89.2*	5.22µM*
NS(=O)(=O)c1c(Sc2ccccc2C(=O)O)ccc2ccccc12	-5.3%	29.9*	.	65.3	-1.3%
CCC(CC)C(=O)N1CCc2cc(OC)c(OC)cc2C1COc1ccc(C(=O)OC)cc1 (configuration not stated)	.	.	.	3.4	.
O=C(COC(=O)c1cc2ccccc2oc1=O)Nc1cccc(S(=O)(=O)N2CCCCCC2)c1	-5.5%	27.2*	64.1*	-7.9	22.0%
O=C(CC1NCCC[C@H]1O)Cn1cnc2cc(Br)c(Cl)cc2c1=O (some centres not stated)	0.601µM*	.	.	.	?
Fc1ccc(CNC2CCN(Cc3ccccc3)CC2)cc1	9.28µM*	12.9	-5.7	45.8	1.17µM*
O=C(Cn1cc(C(F)(F)F)ccc1=O)N1CCN(S(=O)(=O)c2ccc(Cl)cc2)CC1	2.94µM*	-1.8	12.5	-5.7	?
CC1(O)CC(C)(C)C(C#N)C(=O)N1 (configuration not stated)	.	.	.	11.5	.
O=C1CC2(CCN(S(=O)(=O)c3ccccc3F)CC2)Oc2ccccc21	-10.1%	.	.	-20.3	?
COc1ccc(C(=O)/C=C/c2cn(CN3CCN(C)CC3)c3ccccc23)cc1	.	43.3*	49.3*	.	?
Cc1cccc(-n2nnc(-c3nc(-c4cccs4)no3)c2N)c1	.	.	.	53.2	.
CNC(=O)Oc1ccc2c(c1)C(=O)c1ccccc1CO2	.	15.5*	61.7	?	47.5%
O=C(CN1CCOCC1)N/N=C/c1ccc(C(=O)O)cc1	7.7%	52.9*	84.8*	217.7	-35.8%
CCn1c(/C=C/c2c[nH]c3ccccc23)nc2ccccc2c1=O	66.2%	40.9*	50.2*	164.8	40.2%
Clc1cccc(-c2ccc(C=Nc3ccc(N4CCOCC4)cc3)o2)c1	3.6%	2.5	-10.0	?	10.4µM*
CCCOc1ccc(Cn2cnc3ccccc32)cc1	?	13.6*	2.3	?	22.1%
COc1ccc(OC)c(/C=C/C(=O)N2C(=O)c3cccc(N)c3C2=O)c1	8.5%	1.0	23.5	?	46.0%
Cc1cccc(C)c1NC(=O)C(NS(=O)(=O)c1ccc2c(c1)CCC(=O)N2)c1ccccc1 (configuration not stated)	.	.	.	-8.2	.
O=C1c2[nH]nc(-c3ccc(F)cc3)c2C(c2ccccc2F)N1c1ccccc1 (configuration not stated)	.	.	.	-34.6	.
Cn1c2ccccc2c(=O)c2ccc(NCc3ccc4c(c3)OCO4)cc21	.	.	.	-17.7	.
CCOC(=O)C1CCCN(c2c(C(=O)c3ccccc3)cnc3ccc(F)cc23)C1 (configuration not stated)	.	.	.	-19.9	.
